Source: PubChem BioAssay
Inconclusive results are not listed. Activity calls are given as the source filed them.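 The calls were made as follows, unless noted: active = normalized viability below 100% at a tested concentration; inactive = the rest.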

Tests used:
[1] = Wnt pathway potentiators raising nuclear beta-catenin – imaging, WNT3A-conditioned medium, mouse C2C12, NPC library, primary screen (AID 1117326; in the data active = nuclear beta-catenin stimulation mostly above about 4.2%, no sharp cut-off; inactive = mostly below about 10%); settings: stronger effect = higher value
[2] = stimulators of insulin release from INS-1E, primary screen, cell-based, 5 mM glucose, NPC library (AID 1117329;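 active = compound raises insulin release from rat beta cells at 5 mM glucose, no numeric limit stated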); settings: rat INS-1E insulin secretion, at 10 µM, stronger effect = higher value
[3] = growth inhibition of GSK3B-pretreated HCT116 cells – cell-based, CellTiter-Glo, 0.2 to 20 µM (AID 1117336;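 active = compounds lowering colon cancer cell viability after pretreatment blocking the GSK3B kinase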); settings: HCT116 viability after GSK3B inhibitor, at 20 µM, stronger effect = higher value
[4] = inhibition of endothelial tube formation, primary screen, imaging, VEGF stimulated, CD31 staining, tube area, NPC library (AID 1117340;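 active = compound that reduces growth-factor-driven endothelial tube area in a mixed cell culture, no cutoff stated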); settings: VEGF-stimulated ADSC/ECFC co-culture, at 10 µM, stronger effect = higher value
[5] = GLP1 release stimulators, primary, NCI-H716, NPC library (AID 1117341;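 active = compound raises GLP1 secretion from the human gut endocrine cells, with no numeric limit stated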); settings: NCI-H716 cells, at 10 µM, stronger effect = higher value
[6] = HCT116 colon cancer cell growth inhibition, primary screen, CellTiter-Glo luminescence, NPC library (AID 1117342;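 active = compounds that lower survival of HCT116 colon cancer cells in the luminescence readout, no numeric limit stated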); settings: at 20 µM (top of the series)
[7] = reduced SW480 viability measured with CellTiter-Glo, NPC library, primary (AID 1117343;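 active = compounds that lower viability of the colon cancer cells in the luminescence readout, with no numeric limit stated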); settings: CellTiter-Glo luminescence; at 20 µM (top of the series) unless noted
[8] = NPC library primary testing for decreased DLD-1 cell viability via CellTiter-Glo (AID 1117346;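 active = compounds that lower survival of DLD-1 colon cancer cells in the luminescence readout, no cutoff given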); settings: DLD-1 viability, CellTiter-Glo luminescence; at 20 µM (top of the series)
[9] = viability loss in pontine glioma line – cell-based, SU-DIPG-XVII, MIPE5.0, CellTiter-Glo, qHTS, dose response (AID 1347060; cut-off not given, nearly all actives have AC50 up to about 26 µM;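 as to AC50: cells exposed to compound for 48 hours before viability readout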); settings: CellTiter-Glo ATP luminescence
[10] = viability loss in pontine glioma line – cell-based, SU-DIPG-XIII, MIPE4.0, CellTiter-Glo, qHTS, dose response (AID 1347061; cut-off not given, nearly all actives have AC50 up to about 37 µM;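 also: cells exposed to compound for 48 hours before readout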); settings: CellTiter-Glo ATP luminescence
[11] = viability loss in pontine glioma line – cell-based, JHH-DIPG-1, MIPE4.0, CellTiter-Glo, qHTS, dose response (AID 1347062; cut-off not given, nearly all actives have AC50 up to about 27 µM;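 as to AC50: cells exposed to compound for two days before readout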); settings: JHH-DIPG-1 viability, CellTiter-Glo ATP luminescence
[12] = growth inhibition of DIPG cells – cell-based, MIPE5.0 library, qHTS (AID 1347068; cut-off not given, nearly all actives have IC50 up to about 30 µM;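 as to IC50: cells exposed to compound for 48 hours before viability readout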); settings: SU-DIPG-XXV viability
[13] = drug combination growth inhibition, ovarian cancer – cell-based, oncology-focused library, rucaparib conditional, profiling panel (AID 1508598); settings: patient-derived ovarian cancer cells, CellTiter-Glo viability, 144 h, stronger effect = lower value
[14] = viability loss with induced miR-34 in A549 – imaging, A549 dox-inducible miR-34, nuclei and caspase counts, primary screen (AID 1347080;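 active = compounds whose cell count with miR-34 switched on is under 0.7 times the count with it off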); settings: A549 miR-34 inducible, Hoechst nuclei count, 48 h
[15] = MELAS cybrid and Rieske KO viability enhancers – cell-based, MELAS cybrids, Rieske KO mouse fibroblasts, CellTiter-Glo, primary screen (AID 1508586;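 active = mean z-score across replicates of 1.96 or higher in either the MELAS or the Rieske mutant cell line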;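 also: z relative to plate mean and SD of compound and empty wells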); settings: low glucose

CC(C)C[C@H](NC(=O)[C@H](Cc1ccccc1)NC(=O)c1cnccn1)B(O)O
inactive: insulin secretion stimulation [2] 2.1% | GLP1 secretion stimulation [5] 1.6% | viability ([13]; at 0.000305 µM, OCI-C5x cells, with rucaparib 10 µM, 100% = cells with rucaparib alone) 114% | viability ([13]; at 0.000305 µM, OCI-C5x cells, without rucaparib) 117% | viability ([13]; at 0.00122 µM, OCI-C5x cells, with rucaparib 10 µM, 100% = cells with rucaparib alone) 114% | viability ([13]; at 0.00122 µM, OCI-C5x cells, without rucaparib) 113% | viability ([13]; at 0.00488 µM, OCI-C5x cells, with rucaparib 10 µM, 100% = cells with rucaparib alone) 119% | viability ([13]; at 0.00488 µM, OCI-C5x cells, without rucaparib) 115% | viability ([13]; at 0.00488 µM, OCI-P5x cells, with rucaparib 20 µM, 100% = cells with rucaparib alone) 102%
137%: nuclear beta-catenin stimulation ([1]; stimulation, at 2 µM)
active: nuclear beta-catenin stimulation ([1]; at 10 µM) 132% | viability decrease [3] 99% | tube area decrease [4] 107% | inhibition of viability [6] 100% | viability decrease (inhibition) [7] 132% | viability decrease (inhibition) [8] 95.4% | AC50 [9] 0.0209 µM | AC50 [10] 2.09 µM | AC50 [11] 0.0209 µM | IC50 [12] 0.0263 µM | viability ([13]; at 0.000305 µM, OCI-P5x cells, with rucaparib 20 µM, 100% = cells with rucaparib alone) 85.1% | viability ([13]; at 0.000305 µM, OCI-P5x cells, without rucaparib) 23.5% | viability ([13]; at 0.00122 µM, OCI-P5x cells, with rucaparib 20 µM, 100% = cells with rucaparib alone) 85.3% | viability ([13]; at 0.00122 µM, OCI-P5x cells, without rucaparib) 28.3% | viability ([13]; at 0.00488 µM, OCI-P5x cells, without rucaparib) 94.3% | viability ([13]; at 0.0195 µM, OCI-C5x cells, with rucaparib 10 µM, 100% = cells with rucaparib alone) 38.9% | viability ([13]; at 0.0195 µM, OCI-C5x cells, without rucaparib) 15.9% | viability ([13]; at 0.0195 µM, OCI-P5x cells, with rucaparib 20 µM, 100% = cells with rucaparib alone) 5.88% | viability ([13]; at 0.0195 µM, OCI-P5x cells, without rucaparib) 1.5% | viability ([13]; at 0.0781 µM, OCI-C5x cells, with rucaparib 10 µM, 100% = cells with rucaparib alone) 2.87% | viability ([13]; at 0.0781 µM, OCI-C5x cells, without rucaparib) 2.36% | viability ([13]; at 0.0781 µM, OCI-P5x cells, with rucaparib 20 µM, 100% = cells with rucaparib alone) 1.94% | viability ([13]; at 0.0781 µM, OCI-P5x cells, without rucaparib) 1.08% | viability ([13]; at 0.313 µM, OCI-C5x cells, with rucaparib 10 µM, 100% = cells with rucaparib alone) 2.19% | viability ([13]; at 0.313 µM, OCI-C5x cells, without rucaparib) 1.67% | viability ([13]; at 0.313 µM, OCI-P5x cells, with rucaparib 20 µM, 100% = cells with rucaparib alone) 1.91% | viability ([13]; at 0.313 µM, OCI-P5x cells, without rucaparib) 0.96% | viability ([13]; at 1.25 µM, OCI-C5x cells, with rucaparib 10 µM, 100% = cells with rucaparib alone) 1.59% | viability ([13]; at 1.25 µM, OCI-C5x cells, without rucaparib) 1.6% | viability ([13]; at 1.25 µM, OCI-P5x cells, with rucaparib 20 µM, 100% = cells with rucaparib alone) 1.8% | viability ([13]; at 1.25 µM, OCI-P5x cells, without rucaparib) 0.86% | viability ([13]; at 5 µM, OCI-C5x cells, with rucaparib 10 µM, 100% = cells with rucaparib alone) 1.34% | viability ([13]; at 5 µM, OCI-C5x cells, without rucaparib) 1.65% | viability ([13]; at 5 µM, OCI-P5x cells, with rucaparib 20 µM, 100% = cells with rucaparib alone) 1.02% | viability ([13]; at 5 µM, OCI-P5x cells, without rucaparib) 0.609%

CC(=O)SC[C@@H](C)C(=O)N1CCC[C@H]1C(=O)N[C@@H](Cc1ccccc1)C(=O)O
inactive: nuclear beta-catenin stimulation ([1]; at 10 µM) -0.2% | insulin secretion stimulation [2] 0% | viability decrease [3] -13.4% | tube area decrease [4] 7.4% | GLP1 secretion stimulation [5] 0.3% | inhibition of viability [6] 2.4% | viability decrease (inhibition) [7] -15.3% | viability decrease (inhibition) [8] -1.4% | outcome [9] | outcome [10] | outcome [11]
-1.6%: nuclear beta-catenin stimulation ([1]; stimulation, at 2 µM)

CCC(C)(Oc1ccc(C2(c3ccc(OC(C)(CC)C(=O)O)cc3)CCCCC2)cc1)C(=O)O (stereo unspecified)
-1.3%: nuclear beta-catenin stimulation ([1]; stimulation, at 2 µM)
10200: cell count ([14]; measured here: total cells without miR-34 induction)
inactive: nuclear beta-catenin stimulation ([1]; at 10 µM) -1.5% | insulin secretion stimulation [2] 1.2% | viability decrease [3] -30.5% | tube area decrease [4] 0.6% | GLP1 secretion stimulation [5] 4.1% | inhibition of viability [6] -3.43% | viability decrease (inhibition) [7] 15.4% | viability decrease (inhibition) [8] -14.6% | outcome [9] | outcome [10] | outcome [11] | outcome [12] | fold change ([14]; stronger effect = lower value, cell number ratio, induced over uninduced) 0.893 | z-score ([15]; MELAS cybrid survival, CellTiter-Glo 48 h, stronger effect = higher value) -0.322
0.575: z-score ([15]; Rieske KO mouse fibroblast survival, CellTiter-Glo 72 h)
0.926: fold change ([14]; measured here: relative caspase fold change +Dox/-Dox)
9130: cell count ([14]; measured here: total cells with miR-34 induction, stronger effect = lower value)
